Data on 10 molecules can be found in PubChem BioAssay (NCI).

Common to all, as to test: NCI-60 one-dose screen, 48 h (100 = growth as untreated, 0 = no growth, -100 = all killed)
Assay [1] concerns HCT-15 colon.
The test system of assay [2] is HT29 colon. To be noted: 10 µM unless noted.
Assay [3] deals with SNB-75 CNS.
Assay [4] concerns SNB-19 CNS.
Assay [5] concerns U251 CNS. The settings on record: 10 µM unless noted.
In assay [6] the test system is PC-3 prostate.
In assay [7] the test system is SK-MEL-5 melanoma.
Assay [8] concerns UACC-62 melanoma.
Assay [9] has as its system LOX IMVI melanoma.
For assay [10], the system named is SK-MEL-28 melanoma.

Where “and” joins values, the source holds several entries; their conditions need not be identical. Equal entries are not always repeated. About 83,000 compounds went through this panel and 20% of them were active in at least one assay; those are over-represented in the sample as a whole.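 Step 1: grow cells in 96-well plates. Step 2: add test compound at a single concentration. Step 3: incubate 48 h. Step 4: record percent growth.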 A number with no mark means an inactive call. Calls of active or inactive are those of the source. The calls were made as follows: active = growth percent below 10; inactive = the rest.

Turning to `Cc1ccc2nc(C[n+]3ccc4ccccc4c3)ccc2c1`, the growth in assay [1] (10 µM unless noted) is 99%; in assay [2], 37.3%; in assay [3] (10 µM unless noted), 58.9%; in assay [4] (10 µM unless noted) it was 46.5%; in [5], 42.1%; in assay [6] (10 µM unless noted), 38.5%. The growth is -31.1% (active) in assay [7] (10 µM unless noted), 69.8% in [8] (10 µM unless noted), 68.4% in assay [9] (10 µM unless noted) and 63.5% in [10] (10 µM unless noted).

With `CC(C)(C)CC(C)(C)c1ccc(OCCSC(=N)N)cc1`, the growth in assay [1] (10 µM unless noted) is 1.48% (active); in assay [2], 2.71% (active); in assay [3] (10 µM unless noted) it was 77.7%; in [4] (10 µM unless noted), 87%; in assay [5] it was 12.3%; in [6] (10 µM unless noted), 72.2%. For the same molecule, the growth in [7] (10 µM unless noted) was 27.9%; in [8] (10 µM unless noted) it was 66.5%; in [9] (10 µM unless noted), 8.68% (active); in assay [10] (10 µM unless noted), -72.7% (active).

`O=C1NC(=O)/C(=C/C=C/c2ccccc2)S1`: the growth was 54.1% in [1] (10 µM unless noted); 56.6% in assay [2]; 59.7% in [3] (10 µM unless noted); 28.3% in [4] (10 µM unless noted); 17.1% in assay [5]; 87.5% in assay [6] (10 µM unless noted). Further, the growth in assay [7] (10 µM unless noted) was 25%; in [8] (10 µM unless noted), 1.33% (active); in assay [9] (10 µM unless noted) it was 15.8%; in [10] (10 µM unless noted) it was 84.6%.

Take `COc1ccc(-c2cscc2N)cc1`: the growth in assay [1] (10 µM) was 63.1%; in [1] (100 µM) it was 63.9%; in assay [3] (10 µM) it was 88.8%; in assay [3] (100 µM), 51.9%; in assay [5], 38.5% [100 µM]; in assay [6] (10 µM), 98.4%. The growth in assay [6] (100 µM) was 41.4%; in [7] (10 µM) it was 48.8%; in [7] (100 µM), 33.1%; in assay [8] (10 µM), 43.4%; in [8] (100 µM), -9.3% (active); in [9] (10 µM unless noted) it was 45.7%. In addition, the figures for the growth in assay [10] (10 µM) and in [10] (100 µM) were 96.4% and 51.4%, respectively.

Take `Oc1c(Br)c(Br)c(O)c(Br)c1Br`: the growth in assay [1] (10 µM unless noted) is 11%; in assay [2] it was 129%; in assay [3] (10 µM unless noted) it was 120%; in [4] (10 µM unless noted), 106%; in assay [5], 114%; in assay [6] (10 µM unless noted), 105%. For the same molecule, the growth in assay [7] (10 µM unless noted) was 102%; in [8] (10 µM unless noted), 93.3%; in assay [9] (10 µM unless noted), 90.9%; in [10] (10 µM unless noted), 92.8%.

For the molecule `O=C(O)c1c(Cl)c(Cl)c(Cl)c(Cl)c1-c1c2cc(I)c(=O)c(I)c-2oc2c(I)c(O)c(I)cc12`, the growth in assay [1] (10 µM) was 101% and 107% and 90.1%; in [1] (100 µM), 22.9%; in assay [3] (10 µM) it was 108% and 91.1% and 49.5%; in assay [3] (100 µM) it was 26%; in [4] (10 µM), 100% and 98.4% and 97.9%; in [4] (100 µM), -47.9% (active). Besides, the growth is 116% and 82.8% and 34% in assay [6] (10 µM); -7.17% (active) in assay [6] (100 µM); 107% and 110% and 96.1% in assay [7] (10 µM); 22.1% in assay [7] (100 µM); 98.8% and 107% and 96.1% in assay [8] (10 µM); -41.3% (active) in [8] (100 µM). Moreover, the growth in assay [10] (10 µM) was 105% and 327% and 108%; in [10] (100 µM) it was -55.7% (active).

Take `CCCCCC(CCCCC)C(=O)O`: the growth in assay [1] (10 µM unless noted) is 98.2%; in assay [2], 105%; in assay [3] (10 µM unless noted), 89.9%; in assay [4] (10 µM unless noted), 103%; in assay [5] it was 85.5%; in assay [6] (10 µM unless noted), 87.6%. The growth in assay [7] (10 µM unless noted) was 117%; in assay [8] (10 µM unless noted), 94.4%; in [9] (10 µM unless noted), 110%; in assay [10] (10 µM unless noted), 111%.

In the case of `C[n+]1c(/C=C/c2ccc([N+](=O)[O-])cc2)ccc2ccccc21`, the growth in assay [1] (10 µM unless noted) is 98.6%; in assay [2], 104%; in assay [3] (10 µM unless noted), 92.5%; in assay [4] (10 µM unless noted) it was 108%; in [5], 99.6%; in [6] (10 µM unless noted), 90%. Also, the growth is 97.9% in assay [7] (10 µM unless noted), 95.6% in assay [8] (10 µM unless noted), 92.3% in assay [9] (10 µM unless noted) and 121% in [10] (10 µM unless noted).

As for `O=C(Nc1c(Cl)cccc1Cl)Oc1cccc2cccnc12`, the growth in [1] (10 µM) is 27.9%; in assay [1] (100 µM), 18.3%; in [3] (10 µM) it was 73.1%; in assay [3] (100 µM), 20.8%; in assay [4] (10 µM), 56.4%; in assay [4] (100 µM) it was 25.8%. Further, the growth is 19.5% [100 µM] in assay [5]; 41% in [6] (10 µM); 19.3% in [6] (100 µM); 55.9% in [7] (10 µM); 14.4% in assay [7] (100 µM); 20.2% in assay [8] (10 µM). Besides, the growth is -74.8% (active) in assay [8] (100 µM); 33.1% in [9] (10 µM); 7.87% (active) in assay [9] (100 µM); 73.9% in [10] (10 µM); 38.5% in [10] (100 µM).

Regarding `CC(=O)Nc1cccc2cc(O)ccc12`, the growth in assay [1] (10 µM unless noted) was 112% and 107% and 99.9%; in assay [2] it was 115% and 107% and 95.8%; in assay [3] (10 µM unless noted) it was 91.4% and 101% and 75.3%; in assay [4] (10 µM unless noted), 106% and 94.8%; in [5] it was 108% and 102% and 101%; in assay [6] (10 µM unless noted), 104% and 96.3% and 80.3%. Besides, the growth in [7] (10 µM unless noted) is 113% and 117% and 106%; in [8] (10 µM unless noted), 96.3% and 90.9% and 96.9%; in [9] (10 µM unless noted), 104% and 106%; in assay [10] (10 µM unless noted), 110% and 111% and 104%.
